Experimental data as given in PubChem BioAssay AID1117319 (Southern Research Institute, 2015).
The campaign covered roughly 260,000 compounds. About 1,500 (0.58%) were called active. Not shown: some 5% with an inconclusive outcome. Not all results are given here. Entries with a potency or affinity are not part of this list. Values without a mark were called inactive.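 How the source made its calls: active means inhibition above a set limit at one or more doses, reproduced on every date tested; inconclusive means results disagree between test dates, or hit never tested in dose response; inactive means the rest.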

Molecular target: Virion infectivity factor (Human immunodeficiency virus type 1 group M subtype B (isolate BH10)) + Virion infectivity factor (Human immunodeficiency virus type 1 group M subtype B (isolate BRU/LAI)) + Virion infectivity factor (Human immunodeficiency virus type 1 group M subtype B (isolate PCV12)) + Virion infectivity factor (Human immunodeficiency virus type 1 group M subtype B (isolate HXB2)) + DNA dC->dU-editing enzyme APOBEC-3G (Homo sapiens) (UniProt P69720+P69721+P69722+P69723+Q9HC16)
Test: HIV-1 Vif–A3G interaction blockers – biochemical, TR-FRET, GST-Vif 1-94, biotin-A3G peptide, dose response retest, primary screen (AID 1117319);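 further: Vif residues 1-94 fused to GST binding biotinylated APOBEC3G peptide 110-148; 0% = full assay without inhibitor and 100% = GST in place of GST-Vif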
Details: TR-FRET GST-Vif / biotin-A3G peptide binding; hits give high values

Row | Compound | inhibition
1 | Cc1ccc(NC(=O)CSc2nc(C)c(C)c(C)n2)c([N+](=O)[O-])c1 | -0.85%
2 | CCOC(=O)C1=C(C)N=C(/N=C/N(C)C)SC1c1ccccc1 (centres undefined) | 18.8%
3 | COc1ccccc1NC(=O)Cn1c(CCC(=O)O)ccc1-c1ccccc1 | -8.03%
4 | O=C(O)CCc1ccc(-c2ccccc2)n1CC(=O)O | 6.57%
5 | O=S(=O)(Nc1ccc2c(c1)OCCO2)c1ccc2oc3ccccc3c2c1 | -4.26%
6 | Cc1ccc(C(=O)Nn2c(O)c(C=C3N=c4ccccc4=N3)sc2=S)cc1 | 0.29%
7 | O=C(CCNC(=O)N1CC(=O)Nc2ccccc21)NCc1ccccc1Cl | 2.33%
8 | COCCN1CC(C(=O)NCc2ncccc2C)CCC1=O (centres undefined) | 0.7%
9 | O=c1oc2ccc([N+](=O)[O-])cc2c(N2CCOCC2)c1[N+](=O)[O-] | -2.71%
10 | COC(=O)Cc1cc(=O)n(-c2ccccc2)[nH]1 | 20.8%
11 | COc1ccc(-c2cc(=O)n(-c3nc4ccccc4[nH]3)[nH]2)cc1 | 10.5%
12 | COCCSc1nc2c(c(=O)[nH]c(=O)n2C)n1CCC(C)C | 2.86%
13 | Cc1ccc(N(CCO)C(=S)Nc2ccccc2)cc1 | 1.36%
14 | O=C(c1cc(-c2ccccc2)nn1-c1ccccc1)N1CCN(S(=O)(=O)c2ccc(F)cc2)CC1 | -4.9%
15 | CCOC(=O)c1c(C)oc2c1c(C=NCCO)c(O)c1ccccc12 | 14.7%
16 | CCOC(=O)c1c(C)oc2c1c(C=NCC1CCCO1)c(O)c1ccccc12 (centres undefined) | 25.6%
17 | CNS(=O)(=O)c1cccc(C(=O)OCC(=O)c2ccc3[nH]c(=O)[nH]c3c2)c1 | 4.94%
18 | COc1ccccc1NC(=S)NC(NC(C)=O)C(Cl)(Cl)Cl (centres undefined) | -2.68%
19 | O=C(CCC(=O)N1CCN(c2ccccc2F)CC1)c1ccc(F)cc1 | 0.58%
20 | Cc1cccn2c(=O)nc(SCC(=O)N3CCCCC3)nc12 | -0.7%
21 | Cc1cc(=O)n2nc(-c3ccc(C(F)(F)F)cc3)sc2n1 | 0.75%
22 | CCOc1ccc(/C=C/C(=O)Nc2ccc(N3CCOCC3)cc2)cc1 | 3.96%
23 | CCN(CC)S(=O)(=O)c1ccc(/C=C/C(=O)Nc2ccccc2N2CCOCC2)cc1 | 28.5%
24 | CCNC(=O)COC(=O)c1ccc(S(=O)(=O)N2CCCCCC2)cc1 | -4.99%

Row | Compound | inhibition
25 | CC(C)Cc1cc(C(=O)N2CCC(N3CCC(C(=O)N4CCOCC4)CC3)CC2)n[nH]1 | 12.3%
26 | CCCCN(C)C(=O)c1nc2ccccn2c1CN1CCN(c2ccccn2)CC1 | -11.9%
27 | COCCn1nnnc1C(c1cc2cc(C)ccc2[nH]c1=O)N1CCc2ccccc21 (centres undefined) | 17%
28 | Cc1cc(NC(=O)CSc2nnc(Cc3cccn3C)n2CCc2ccccc2)no1 | 24.2%
29 | CC1(C)Cc2cccc(OCC(=O)OCc3nnc(-c4ccccc4)o3)c2O1 | -2.78%
30 | C/C(=N\NC(=O)Cc1cccn1C)c1ccco1 | 20.2%
31 | CC(/C=N/NC(=O)Cc1cccs1)=C\c1ccco1 | 12.2%
32 | CC(=O)Nc1ccc2c(c1)nc(C)n2-c1ccccc1 | -9.18%
33 | O=C1CC(c2ccc(O)cc2)Oc2cc(O)cc(O)c21 (centres undefined) | 10.3%
34 | O=C1C[C@@H](c2ccc(O)cc2)Oc2cc(O)cc(O)c21 | 2.93%
35 | Cc1n[nH]c(C)c1S(=O)(=O)N(C)Cc1ccco1 | 0%
36 | Cc1noc(C)c1COc1ccc(C(=O)OCC(=O)N2CC(=O)Nc3ccccc32)cc1 | 2.4%
37 | CCC(=O)c1ccc(OCC(=O)OCC(=O)N2c3ccccc3NC(=O)C2(C)C)cc1 | 0.69%
38 | CS(=O)(=O)N(CC(=O)N1CCCCCC1)c1ccc2c(c1)OCCO2 | 0.11%
39 | CCC(=O)Nc1nc2ccc([N+](=O)[O-])cc2s1 | 1.71%
40 | COc1ccc(C)cc1NC(=O)NCc1ccc(F)cc1 | 7.92%
41 | COc1ccc(OC)c(NC(=O)NCc2cccnc2)c1 | -1.39%
42 | O=C(CCNC(=O)c1ccc(Cl)cc1)NCc1ccccc1Cl | -1.5%
43 | COc1cccc(-c2c3c([nH]c(=O)c2C#N)CCc2cc(OC)ccc2-3)c1 | -2.14%
44 | CCCCN1CC(COCc2ccccc2)Oc2cc(Br)ccc2S1(=O)=O (centres undefined) | -3.27%
45 | CCC(C(=O)OCC(=O)Nc1ccc(C(N)=O)cc1)c1ccccc1 (centres undefined) | -11.4%
46 | CCC(C(=O)OCC(=O)Nc1ccc(F)cc1)c1ccccc1 (centres undefined) | 11.7%
47 | CCSc1nnc(NC(=O)[C@@H](NC(=O)c2ccccc2F)C(C)C)s1 | -8.51%
48 | Cc1cc(Cl)c2c(c1)[C@]1(C(=O)N2)[C@@H]2C(=O)N(Cc3ccccc3)C(=O)[C@@H]2[C@@H]2CCCN21 | 28.3%

Row | Compound | inhibition
49 | Cc1c(Cl)ccc2c1NC(=O)[C@]21[C@@H]2C(=O)N(Cc3ccccc3)C(=O)[C@@H]2[C@@H]2CCCN21 | 2.38%
50 | O=C(Cc1n[nH]c(=O)c2ccccc12)OCC(=O)c1ccc(F)c(F)c1 | -13.4%
51 | Cc1cc(NC(=O)Nc2ccc(F)cc2F)n(C)n1 | -0.16%
52 | C#CCN(C[C@H]1[C@H](OC(=O)Nc2c(C)noc2C)[C@H](OC(=O)Nc2c(C)noc2C)C[C@@H](C(=O)OC)[C@H]1C(=O)OC)S(=O)(=O)c1ccc(C)cc1 | 1.23%
53 | COc1ccccc1C(=O)N(CCN(C)C)c1nc2cc(C)cc(C)c2s1 | -1.26%
54 | Cc1nc(NC(=O)COC(=O)/C=C/c2ccco2)c(Cl)cc1Cl | 20.2%
55 | Cc1c(Cl)cnc(NC(=O)COC(=O)/C=C/c2ccco2)c1Cl | 19.7%
56 | CCC1CCCCN1C(=O)CSc1nnc(N)s1 (centres undefined) | -4.63%
57 | O=C(NCC(c1ccco1)N1CCc2ccccc2C1)c1ccc(F)cc1 (centres undefined) | -9.45%
58 | O=C(/C=C/c1ccco1)NCCc1ccccc1 | 0.33%
59 | COc1ccc(CCNC(=O)/C=C/C(=O)O)cc1 | 14.3%
60 | CCC1(C)Cc2nc3sc(C(=O)O)c(N)c3cc2CO1 (centres undefined) | 32.8%
61 | CC1(C)Cc2nc3sc(C(=O)NCCCO)c(N)c3cc2CS1 | -0.06%
62 | COc1ccc(-c2ccc3c(c2)C2CC3CCN2C(=O)C(C)(C)C)cc1 (centres undefined) | -6.26%
63 | COc1ccc(Cc2nnc(SCC(=O)NC(C)c3ccccc3)o2)cc1 (centres undefined) | 8.9%
64 | CCOC(=O)C1(CC)NC(c2ccco2)C2C(=O)N(CC)C(=O)C21 (centres undefined) | 0.75%
65 | CCOC(=O)C1(C)NC(c2ccco2)C2C(=O)N(C)C(=O)C21 (centres undefined) | 2.73%
66 | CCOc1ccccc1NC(=O)c1cc2ccccc2oc1=O | 5.96%
67 | O=C(Nc1ccccc1)c1ccccc1N=Cc1ccccc1O | -0.3%
68 | O=c1[nH][nH]cc1C=Nc1ccccc1O | 1.21%
69 | Cc1cccc(NC(=O)Cn2cnc3c(oc4ccccc43)c2=O)c1 | 4.28%
70 | CCCCn1c(SCC(N)=O)nnc1-c1ccco1 | 3.37%
71 | c1ccc(OCCCCN2CCOCC2)cc1 | 16.5%
72 | CC(C)(C)OC(=O)N1CC=C2C(C#N)=C(N)C(C#N)(C#N)C(c3cccs3)C2C1 (centres undefined) | 5.47%

Row | Compound | inhibition
73 | CCOC(=O)N1CC=C2C(C#N)=C(N)C(C#N)(C#N)[C@H](c3ccsc3)[C@H]2C1 | 9.32%
74 | CC1CCN(c2nnc(NC(=O)Cn3c(=O)oc4ccccc43)s2)CC1 | 4.48%
75 | COC(=O)c1c(S(=O)(=O)N2CCOCC2)c(C)n(C)c1C | 2.63%
76 | Cc1cn([C@H]2C[C@H](O)[C@@H](CNCc3ccccc3)O2)c(=O)[nH]c1=O | -4.57%
77 | CC1CN(C(=O)c2ccn(C)n2)CC(C)O1 (centres undefined) | -6.54%
78 | O=C(CN1CCN(Cc2ccccc2)CC1)N/N=C\C=C/c1ccco1 | 29.4%
79 | CC1S/C(=N/N=C/c2ccco2)N(Cc2ccc(F)cc2)C1=O (centres undefined) | 2.84%
80 | O=C1CS/C(=N/N=C/c2ccco2)N1Cc1ccc(F)cc1 | 10.9%
81 | O=C1C2C3CCC(C3)C2C(=O)N1Cc1ccco1 (centres undefined) | -17.6%
82 | CC1S/C(=N/N=C/c2ccco2)N(Cc2ccccc2)C1=O (centres undefined) | 4.75%
83 | CC(c1ccccc1)C1CC(=O)N(Cc2ccco2)C1=O (centres undefined) | 1.07%
84 | O=C(CN1C(=O)C(=O)N(Cc2ccco2)C1=O)NC1CCCCC1 | 10.2%
85 | O=C1c2ccccc2C(=O)N1Cc1ccco1 | 6.23%
86 | O=c1cc(NCCc2ccccc2)c2ccccc2o1 | -9.21%
87 | Cc1ccc(OCCNC(=O)CNC(=O)c2ccccc2Cl)cc1 | -0.63%
88 | Cc1cc(C)c(S(=O)(=O)N2CCCC(C(=O)NCCC3=CCCCC3)C2)c(C)c1 (centres undefined) | 9.17%
89 | O=C(N=C1SC2CS(=O)(=O)CC2N1Cc1ccccc1)C1CC1 (centres undefined) | -2.49%
90 | COc1ccc(CNc2nc(NCc3ccc(OC)c(OC)c3)n(C(=O)c3cccs3)n2)cc1OC | 13.3%
91 | CC(C)N(Cc1nccn1C)C(=O)CC1C(=O)NCCN1Cc1ccc(F)c(F)c1 (centres undefined) | -8.55%
92 | COc1ccc(CN2CCNC(=O)C2CC(=O)N(Cc2nccn2C)C(C)C)c(OC)c1 (centres undefined) | -0.6%
93 | Cc1ccc(SCCOCCN2CCc3ccccc3C2)cc1 | -8.65%
94 | C/C(Cl)=C/Cc1c(C)[nH]c2ccc(C)cc2c1=O | -1.26%
